Compound activity deposited in PubChem BioAssay by several laboratories.
The list is not random: actives were taken first. Their share in the collection is about 3.3%.
PERK inh: block of dimerizer-induced PERK translation repression, primary screen, PERK inhibitor project, CHO PERK-DD cells, SEAP luminescence, HTS | Eukaryotic translation initiation factor 2-alpha kinase 3 (Homo sapiens), Q9NZJ5 | CHO PERK-DD fusion, SEAP luminescence translation reporter | inhibition, % at 5.6 µM | actives 0.17% (n = 220,000);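 active = inhibition above the mean inhibition of all tested compounds plus 3 SD, set separately per screening campaign, cut at about 2.9% in these data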;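 note: PERK kinase domain activated by AP20187 dimerizer at 100 nM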
Arbovirus inh: antivirals against arbovirus infection, primary screen, cell-based, full library, 10K replicate subset; arbovirus infection cell-based antiviral screen; actives 0.37% (n = 200,000); inhibition, % at 10 µM; AID 1251, 2008; in the data active = inhibition above about 30%
WT yeast gro inh: growth inhibition of WT strain, primary screen, mitochondrial fusion inhibitor project, WT and mutant strains, chemical genetic. mitochondrial fusion phenotypic screen. AID 1362, 2008. inhibition, % at 10 µM. actives 2.1% (n = 190,000); in the data active = inhibition above about 58%; tested in S. cerevisiae
ROMK mod: ROMK potassium channel modulators, primary screen, cell-based, thallium flux, MLSMR library | ATP-sensitive inward rectifier potassium channel 1 (Homo sapiens), P48048 | Tet-inducible ROMK, thallium flux fluorescence; actives lie on both sides | B-score at 10 µM | actives 2% (n = 130,000) | AID 1918, 2009;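 active = signal ratio slope over the read window, or its plate-corrected B-score, at least 3 SD from the plate mean, either direction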;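 note: B-score of the F/F0 ratio slope over 7 to 12 s after thallium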
Target sequence (P48048 whole entry, looked up): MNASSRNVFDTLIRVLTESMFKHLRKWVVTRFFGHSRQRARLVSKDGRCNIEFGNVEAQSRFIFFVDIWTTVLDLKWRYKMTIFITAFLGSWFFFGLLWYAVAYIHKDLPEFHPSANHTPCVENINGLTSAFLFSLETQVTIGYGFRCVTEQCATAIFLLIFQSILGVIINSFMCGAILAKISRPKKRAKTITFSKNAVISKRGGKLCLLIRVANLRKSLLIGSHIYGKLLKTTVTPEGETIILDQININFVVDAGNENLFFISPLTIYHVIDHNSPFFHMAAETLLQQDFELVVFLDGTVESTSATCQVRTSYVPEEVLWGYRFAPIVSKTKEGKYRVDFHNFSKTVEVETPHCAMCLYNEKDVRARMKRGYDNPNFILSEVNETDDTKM
ROMK retest: ROMK channel modulator hit retest, confirmation, cell-based, thallium flux, duplicate, resupplied hits; shares compounds with ROMK mod; fluorescence ratio; hits give low values; normalized thallium flux (F/F0 slope) at 10 µM; actives 54% (n = 3,000); AID 1917, 2009;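 active = Flux at 10 µM at least 3 SD below or above vehicle control mean in one or both replicates; inconclusive = no clear call, values can overlap the other calls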
Hits are given with their value.

CC(C)CCOC(=O)C[N+](C)(C)CCOC1CC2CCC1(C)C2(C)C (stereo not drawn) was read as PERK inh inactive, Arbovirus inh inactive, WT yeast gro inh inactive, ROMK mod -4.1 and ROMK retest 0.052.
Screening O=C(N/N=C/c1cn(-c2cccs2)nc1-c1ccccc1)c1ccccc1Cl returned PERK inh inactive, Arbovirus inh inactive, WT yeast gro inh inactive and ROMK mod inactive.
S=c1c2c(nc3nc[nH]n13)CCC2 was read as PERK inh inactive.
For CSc1nnc(C2CCCN2)n1C (stereo not drawn) the results were PERK inh inactive, Arbovirus inh inactive, WT yeast gro inh inactive and ROMK mod inactive.
`CCn1c(C)nc2cc(C(=O)NNC(=O)CCC3CCCCC3)ccc21` gave PERK inh inactive, Arbovirus inh inactive, WT yeast gro inh inactive and ROMK mod inactive.
`O=C(Cn1nc(CNc2ccc(Cl)cc2)[n+]2c1CCCCC2)c1ccc(Br)cc1` gave PERK inh inactive, Arbovirus inh inactive, WT yeast gro inh inactive, ROMK mod -3.7 and ROMK retest 0.053.
Screening O=C(Cc1ccc2c(c1)OCCO2)N1CCN(S(=O)(=O)c2cccc(C(F)(F)F)c2)CC1 returned PERK inh inactive, Arbovirus inh inactive, WT yeast gro inh inactive and ROMK mod inactive.
For CCn1cc(CN2CCc3c([nH]c4ccccc34)C2c2cccc(OC)c2OC)c(C)n1 (stereo not drawn) the results were PERK inh inactive, Arbovirus inh inactive, WT yeast gro inh inactive and ROMK mod inactive.
`CC(C)(C)NC(=O)C(c1ccncc1)N(C(=O)Cn1nnc(-c2ccc(F)cc2)n1)c1cccc(F)c1` (stereo not drawn) gave PERK inh inactive, Arbovirus inh inactive, WT yeast gro inh inactive and ROMK mod inactive.
`O=C(Nc1nc2n(n1)C(c1ccccc1)C=C(c1ccccc1)N2)c1ccco1` (stereo not drawn) gave PERK inh inactive, Arbovirus inh inactive, WT yeast gro inh inactive and ROMK retest 0.0655.
CSc1ncc(S(=O)(=O)c2ccccc2)c(=O)[nH]1 was read as PERK inh inactive, Arbovirus inh inactive, WT yeast gro inh inactive and ROMK mod inactive.
For Cc1cccc(N2C(=O)/C(=C\c3ccc(C(=O)O)cc3)c3ccccc3C2=O)c1 the results were PERK inh inactive, Arbovirus inh inactive, WT yeast gro inh inactive, ROMK mod -6.4 and ROMK retest 0.046.
For CC(C)OCCCN1CN(S(=O)(=O)c2cccc(Cl)c2)c2nc3ccccc3nc21 the results were PERK inh inactive, Arbovirus inh inactive and WT yeast gro inh inactive.
`Cc1ccc(Nc2nnns2)cc1C` gave PERK inh inactive, Arbovirus inh inactive, WT yeast gro inh inactive, ROMK mod -3 and ROMK retest inconclusive.
CC(=O)N/N=C/c1cc(C)n(-c2ccc(Br)cc2)c1C was read as PERK inh inactive, Arbovirus inh inactive and WT yeast gro inh inactive.
For CCCn1ncc(CN2CCN(Cc3ccc(C)o3)C(CCO)C2)c1C (stereo not drawn) the results were PERK inh inactive.
`CCOC(=O)c1ccc(N2C(=O)C(C)=C(C)C2=O)cc1` gave PERK inh inactive and Arbovirus inh inactive.
COc1cc(NC(=O)CSc2ncnc3c2cnn3Cc2ccccc2)cc(OC)c1 was read as PERK inh inactive, Arbovirus inh inactive, WT yeast gro inh inactive and ROMK mod inactive.
Cc1ccc(CN2C3CCCC2CC(NC(=O)c2ccc(C)cc2)C3)cc1 (stereo not drawn) was read as PERK inh inactive, Arbovirus inh inactive, WT yeast gro inh inactive, ROMK mod -2.7 and ROMK retest 0.056.
For C(#Cc1ccccc1)C[N+]1(CC#Cc2cccc3ccccc23)CCCC1 the results were PERK inh inactive, Arbovirus inh inactive, WT yeast gro inh inactive, ROMK mod -4.5 and ROMK retest 0.049.
`CN(/N=C/c1cccnc1)c1cnn(-c2ccc(F)c(Cl)c2)c(=O)c1Cl` gave PERK inh inactive, Arbovirus inh inactive, WT yeast gro inh inactive, ROMK mod 1.7 and ROMK retest inactive.
`O=C(CCc1ccccc1)N1CCN(c2ccc([N+](=O)[O-])cc2)CC1` gave PERK inh inactive, Arbovirus inh inactive, WT yeast gro inh inactive, ROMK mod -3.6 and ROMK retest 0.063.
For COc1ccc(N2CCN(CCCNC(=O)CN3CCN(Cc4ccccc4C)C3=O)CC2)cc1 the results were PERK inh inactive, Arbovirus inh inactive, WT yeast gro inh inactive and ROMK mod inactive.
CC(C)CC(=O)/C(=C\c1ccc(Cl)cc1Cl)n1cncn1 was read as PERK inh inactive, Arbovirus inh inactive, WT yeast gro inh inactive, ROMK mod -7.1 and ROMK retest 0.046.
`CCS(=O)(=O)c1ccc(O)c(NC(=O)Nc2ccc(C(C)(C)C)cc2)c1` gave PERK inh inactive, ROMK mod -2.5 and ROMK retest inactive.
O=C(NCc1ccc2c(c1)OCO2)c1ccc(COc2cc(Cl)ccc2Cl)o1 was read as PERK inh inactive, Arbovirus inh inactive, WT yeast gro inh inactive and ROMK mod inactive.
For c1ccc(Cn2c(-c3cncs3)nc3ccccc32)cc1 the results were PERK inh inactive, Arbovirus inh inactive, WT yeast gro inh inactive, ROMK mod -2.49 and ROMK retest 0.06.
`CCOc1ccc(-c2nc(C#N)c(NCc3ccco3)o2)cc1` gave PERK inh inactive, Arbovirus inh inactive, WT yeast gro inh inactive, ROMK mod 0.67 and ROMK retest inactive.
Screening COC(=O)CSc1ccc(S(=O)(=O)N2CCC(C)CC2)cc1[N+](=O)[O-] returned PERK inh inactive, Arbovirus inh inactive, WT yeast gro inh inactive and ROMK mod inactive.
`O=C(CCCc1nc(-c2ccccc2)no1)NCc1cccnc1` gave PERK inh inactive, Arbovirus inh inactive, WT yeast gro inh inactive and ROMK mod inactive.
For O=C(N/N=C/c1c(O)n(-c2ccccc2Cl)c(=O)c2ccccc12)c1cccnc1 the results were PERK inh inactive, Arbovirus inh 36, WT yeast gro inh inactive, ROMK mod -3.6 and ROMK retest 0.058.
`COc1ccc(NS(=O)(=O)c2ccc(NS(C)(=O)=O)cc2)cc1` gave PERK inh inactive, Arbovirus inh inactive, WT yeast gro inh inactive, ROMK mod -3.2 and ROMK retest inactive.
COc1cc(Cl)c(C)cc1NC(=O)CNC(C)c1ccccc1OC (stereo not drawn) was read as PERK inh inactive, Arbovirus inh inactive, WT yeast gro inh inactive, ROMK mod -4 and ROMK retest 0.061.
`Cc1cccc(NC(=O)c2ccc(C(=O)c3ccccc3)o2)c1` gave PERK inh inactive, Arbovirus inh inactive, WT yeast gro inh inactive and ROMK mod inactive.
